Hits are enriched below; roughly 19% of the tested compounds scored in any of these assays.
IL1B secr inh: blocks inflammasome-driven IL-1 beta release | THP-1 LPS/ATP IL-1B secretion, AlphaLISA, 16 h; stronger effect = lower value | activity change, % at 57.5 µM | 360,000 compounds, 4.7% hits | AID 743279; in the data active means activity change below about -50%; inconclusive means mostly about -30% to -49%
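Secreted IL-1B measured by AlphaLISA bead assay after 16 h compound exposure of THP-1 cells; compounds (final up to 57.5 uM) added 1 h before LPS (250 ng/mL) and ATP (1.25 mM) stimulation; lower signal means less secretion.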
HT1080 IDH1KD tx: kills HT-1080 cells with IDH1 knockdown | Potency, µM (doses to about 46.1 µM), without a hit: top-dose activity, negative = toxicity, usual class: cytotoxic | 360,000 compounds, 2% hits | HT-1080 IDH1 knockdown viability, ATP luminescence, 48 h;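 further: potency means the concentration at half of the fitted maximal effect; 0% = DMSO wells and -100% = cell-free medium wells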
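Assay cells: HT-1080 with IDH1 knockdown, 750 per well, RPMI/5% FBS. Exposure: 48 h at 37 °C following 2 h pre-incubation. Read: CellTiter-Glo luminescence; fitted concentration-response, curve class assigned.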
DT40 TDP1 no CPT: qHTS for Inhibitors of human tyrosyl-DNA phosphodiesterase 1 (TDP1): qHTS in cells in absence of CPT; DT40 Tdp1-/- hTDP1 cells, no CPT, ATP luminescence, 48 h; Potency, µM (top dose mostly 46.2 µM), inactives show top-dose activity change, negative = growth inhibition, usual class: inhibitors; 420,000 compounds, 15% hits; further: potency means the concentration at half of the fitted maximal effect; nearly all actives have a fitted effect of over 55% in size
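Cells were dispensed at 400 per well, compounds added by pin tool, plates incubated ≥48 hr at 37 °C, then CellTiter-Glo added for 30 min at room temperature before luminescence reading. Line: DT40 Tdp1-/- complemented with hTDP1; camptothecin omitted.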
HT1080NT lethal: kills 2HG-producing HT-1080-NT fibrosarcoma cells. HT-1080-NT fibrosarcoma viability, CellTiter-Glo ATP luminescence, 48 h. AID 686970. Potency, µM (series often up to 46.1 µM), for the others: top-dose activity, negative = less viability, most hits filed as cytotoxic. 360,000 compounds, 1.6% hits;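 further: NT is the 2HG producing partner of a matched IDH1 knockdown line; potency means the concentration at half of the fitted maximal effect; 0% = DMSO-treated cells and -100% = media-only wells without cells; nearly all actives have a fitted effect of over 55% in size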
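Toxicity toward the 2HG-producing NT line was scored as %Activity, normalised to DMSO and no-cell wells, from CellTiter-Glo luminescence after 48 hours' treatment.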
DT40 TDP1 CPT: DT40-hTDP1 cell growth loss with CPT | 420,000 compounds, 12% hits | Potency, µM (highest dose often 46.2 µM), for the others: at the top dose activity change, negative = growth inhibition, most hits filed as inhibitors | AID 686979 | chicken DT40 Tdp1-/-;hTDP1 cells + 20 nM CPT, ATP luminescence, 48 h; further: potency means the concentration at half of the fitted maximal effect; nearly all actives have a fitted effect of over 55% in size
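Cell growth measured by CellTiter-Glo luminescence after a minimum 48 h, 37 C compound exposure with 20 nM CPT in Tdp1-knockout DT40 cells stably expressing hTDP1, seeded 400/well; qHTS titration format.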
An asterisk follows results filed as active; ? = inconclusive; . = no result given; ! = not confirmed by another sample; [ ] = dose if it differs, or a comment. Unless noted, the call rests on the fitted dose curve; in most records, active means well fitted curve in the direction sought with a large enough effect; inconclusive means small, poorly fitted or top-dose-only effect, or another doubt; inactive means no such curve, though single readings can be large; an effect the other way counts as inactive or inconclusive. Unless noted, on the % scale 0 is the no-effect control and ±100 the full control effect.

SMILES	IL1B secr inh	HT1080 IDH1KD tx	DT40 TDP1 no CPT	HT1080NT lethal	DT40 TDP1 CPT
C=CCN1C(=O)C2(C(C(=O)OCC)=C(N)Oc3ccccc32)c2c1c1ccccc1oc2=O (stereo not drawn)	22	1%	-13%	-15%	2%
Cc1ccc(C)c(S(=O)(=O)c2nnn3c2nc(N2CCN(C)CC2)c2sccc23)c1	.	.	?	.	16µM*
Cc1ccc(C(O)(C(=O)OC(C)C)C(O)c2ccc(F)cc2)cc1 (stereo not drawn)	15	-1%	21µM*	-4%	?
O=S(=O)(c1cc(Cl)cc(Cl)c1)N1Cc2cc(-c3cccc(F)c3)ccc2-n2nncc2C1	13	7%	?	?	?
O=C(Cn1c(=O)n(CC2CS2)c2ccccc21)N1CCCCCC1 (stereo not drawn)	22	10%	14%	-7%	2%
COc1ccc(/C=C/C(=O)Nc2ccc(C)cc2)cc1	.	.	?	.	-24%
COc1c(C)cc(C(=O)C2CCCN(Cc3ccccn3)C2)cc1C (stereo not drawn)	12	-10%	18µM*	-1%	?
CCn1c(C)[n+](CC(O)COCC2CC=CCC2)c2ccccc21 (stereo not drawn)	-13	-24%	23µM*	3%	21µM*
CCOc1ccc(CCNC(=O)c2cnc3sc(N4CCCC4)nn3c2=O)cc1	.	.	2.3µM*	.	6.5µM*
COc1ccc(CCNC(=O)N2c3ccccc3Sc3ccccc32)cc1	?	-28%	?	-24%	?
CC(=O)O[C@H]1[C@H]2O[C@]23[C@@H]2CC[C@]4(O)C[C@@H](O)CC[C@]4(C)C2CC[C@]3(C)[C@H]1c1ccc(=O)oc1 (stereo partly drawn)	?	0.015µM*	3.7µM*	0.82µM*	6.5µM*
Cc1cc(N2CCOCC2)ccc1/C=C1\C(=O)NC(=O)N(c2ccccc2)C1=O	-6	13%	?	2%	-31%
CC1(C)C(=O)C=C[C@@]2(C)C1=C(O)C(=O)[C@@]1(C)C2CC[C@@]2(C)C(c3ccoc3)C[C@H]3O[C@@]321 (stereo partly drawn)	.	.	12µM*	.	12µM*
CN(C)/C=C1/C(=O)NC(=O)N(CCNc2ncc(C(F)(F)F)cc2Cl)C1=O	-9	-3%	-24%	9%	-6%
O=C(CCCc1ccc(N(CCCl)CCCl)cc1)NCc1ccccc1	47	23µM*	0.73µM*	?	0.73µM*
Cc1ccc(S(=O)(=O)N2Cc3ccccc3-n3nncc3C2)cc1	0	3%	?	10%	?
CC(C)Cc1nc(N2CCNCC2)c(C#N)c2c1CCC2	-18	-2%	18µM*	1%	?
Cc1ccc(OCCn2cccc2/C=C2/C(=O)NC(=O)N(Cc3ccco3)C2=O)cc1	-22	-5%	-15%	2%	-28%
FC(F)OC(F)(F)C(F)Cl (stereo not drawn)	.	.	-13%	.	4%
COc1ccc2cc1Oc1ccc(cc1)C[C@H]1c3cc(c(OC)cc3CCN1C)Oc1c(OC)c(OC)cc3c1[C@@H](C2)N(C)CC3	?	-14%	23µM*	-19%	?
CCCCCN=C(N)N/N=C/c1c[nH]c2ccc(OC)cc12	0	5.8µM*	2.6µM*	2.9µM*	2.9µM*
Cc1cc2ccccc2n1-c1ccc(C(=O)N2CCC(C(=O)NCc3ccc(Cl)cc3)CC2)s1	.	.	3.7µM*	.	4.1µM*
CC(=O)O[C@H]1C[C@@H]2CC[C@@H]3[C@H](CC[C@]4(C)C(=O)CC[C@@H]34)[C@@]2(C)C[C@@H]1OC(C)=O	12	1%	?	10%	23µM*
CCOC(=O)C1(CCc2ccccc2)CCN(C(C)CSC)CC1 (stereo not drawn)	0	6%	?	-23%	?
OCCN1CCN(CC/C=C2/c3ccccc3Sc3ccc(Cl)cc32)CC1	?	?	23µM*	?	?
SMILES	IL1B secr inh	HT1080 IDH1KD tx	DT40 TDP1 no CPT	HT1080NT lethal	DT40 TDP1 CPT
CC12CCC3C(CC=C4CC5(CCC43C)OCCO5)C1CCC2=O (stereo not drawn)	51	24%	?	19%	?
CC1(C)CSC(=NCc2ccccc2)N1	21	-3%	-7%	2%	2%
CN1C2CCC1CC(OC(c1ccccc1)c1ccc(Cl)cc1)C2 (stereo not drawn)	.	.	4.7µM*	.	3µM*
CC(C)CCON=O	.	.	-8%	.	-4%
CN1CC[C@@]2(c3cccc(O)c3)Cc3nc4ccccc4cc3C[C@H]2C1	.	.	?	.	27µM*
NC1CCc2cc(O)c(O)cc2C1 (stereo not drawn)	18	-28%	13µM*	-10%	21µM*
CC1(C)C(=O)C=C[C@@]2(C)C1CC(O)[C@]1(C)C2CC[C@@]2(C)C(c3ccoc3)OC(=O)C3O[C@]312 (stereo partly drawn)	.	.	12µM*	.	13µM*
C[C@H]1CN([C@@H](C)CO)C(=O)c2cc(-c3cccnc3)cnc2O[C@H]1CN(C)Cc1ccc(Oc2ccccc2)cc1	-4	-15%	?	0%	?
COc1cc(C2c3cc4c(c(O)c3CC3COC(=O)C32)OCO4)cc(OC)c1OC (stereo not drawn)	24	?	0.12µM*	0.0052µM*	0.092µM*
C[C@@H](Cc1ccccc1)N(C)C	.	.	-17%	.	-15%
Cc1c(OC(=O)N(C)C)ccc2c1O/C(=C\c1ccco1)C2=O	-21	14%	?	11%	?
COC(=O)c1ccc(NC(=O)CSc2nc3ccc(N4C(=O)C5C6C=CC(C6)C5C4=O)cc3s2)cc1 (stereo not drawn)	?	?	18µM*	-29%	21µM*
CC(O)CN1CCN(CC(=O)[O-])CCN(CC(=O)[O-])CCN(CC(=O)[O-])CC1.[Gd+3] (stereo not drawn)	.	.	-1%	.	-26%
O=S(=O)(c1ccccc1)N1CCN2CCCC2C1 (stereo not drawn)	-2	4%	5%	11%	8%
COC(=O)C1=C(c2ccc(S(C)(=O)=O)cc2)C[C@@H]2CC[C@H]1N2C(=O)N1CCOCC1	-8	-4%	7%	-4%	-2%
N/C(=N/[N+](=O)[O-])N1CCN(C(=O)Oc2ccc([N+](=O)[O-])cc2)CC1	-13	-9%	-14%	0%	-11%
CSCCC(c1nnnn1Cc1ccccc1)N1CCC(n2c(=O)[nH]c3ccccc32)CC1 (stereo not drawn)	-22	?	1.8µM*	?	2.9µM*
CCCOc1ccc(CSc2nc3ccccc3[nH]2)cc1	-56*	11µM*	8.2µM*	?	8.2µM*
COc1ccc(NC(=O)N2CC[C@@]3(CCCN(C(=O)Oc4ccccc4)C3)C2)cc1	.	.	-2%	.	8%
Cc1cc(-c2nc3ncccc3o2)ccc1NC(=O)c1ccccc1Br	.	.	?	.	-16%
CN1CC(C#N)C2(O)c3ccccc3CCC2C1 (stereo not drawn)	-6	-1%	5%	11%	4%
NC(=O)c1cn(C2OC(CO)C(O)C2O)c2ncnc(N)c12 (stereo not drawn)	-81*!	0.12µM*	0.016µM*	0.33µM*	0.0082µM*
CC(C)CN(CC(C)C)C(=O)C1C2c3ccccc3C(c3ccccc32)C1C(=O)O (stereo not drawn)	19	3%	?	6%	-16%

Source: PubChem
